Screening results from PubChem.
Shown are actives, neighbours in structure and some others; about 7.9% of the full set was active somewhere.
SW480 rerep = DNA re-replication induction in SW480 cells; SW480 DNA re-replication, Hoechst DNA content imaging, 48 h; Potency, µM (doses to about 46.1 µM), without a hit: at the top dose re-replication activation, actives largely listed as activators; 340,000 compounds, 1.8% hits; note: % of control where 0% means no effect; nearly all actives have a fitted effect of over 55% in size
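First, 250 cells per well were seeded. Next, compound or vehicle (23 nL) was pinned in, plates sat 48 hr at 37 C. Finally Hoechst was added for 40 min before fluorescence scanning.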
KB-3-1 cytotox = kills parental KB-3-1 adenocarcinoma cells; KB-3-1 viability, CellTiter-Glo ATP luminescence, 72 h; 400,000 compounds, 1.4% hits; Potency, µM (highest dose often 46.1 µM), most hits filed as cytotoxic; AID 1347075; note: % is set by controls: 0 for no effect and ±100 for the full control effect; nearly all actives have a fitted effect of over 60% in size
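Here the drug-naive KB-3-1 line serves as comparator for MDR sub-line selectivity; cells received compound titrations, 72 h at 37 °C, then CellTiter-Glo readout.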
HT1080-NT tox = kills 2HG-producing HT-1080-NT fibrosarcoma cells; HT-1080-NT fibrosarcoma viability, CellTiter-Glo ATP luminescence, 48 h; AID 686970; Potency, µM (titrated, usually from 46.1 µM), for inactives: top-dose activity, negative = less viability, most hits filed as cytotoxic; 360,000 compounds, 1.6% hits;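 note: NT is the 2HG producing partner of a matched IDH1 knockdown line; 0% = DMSO-treated cells and -100% = media-only wells without cells; nearly all actives have a fitted effect of over 55% in size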
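750 cells/well, RPMI + 5% FBS; 2 h settle, compound pin-transfer, 48 h at 37 degrees C. CellTiter-Glo 10 min RT, luminescence. Normalized to DMSO and media-only wells.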
HT1080 IDH1KD tx = kills HT-1080 cells with IDH1 knockdown; HT-1080 IDH1 knockdown viability, ATP luminescence, 48 h; Potency, µM (series often up to 46.1 µM), for the others: top-dose activity, negative = toxicity, usual class: cytotoxic; 360,000 compounds, 2% hits; AID 686971;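 note: 0% = DMSO wells and -100% = cell-free medium wells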
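In this qHTS, HT-1080 cells depleted of IDH1 are exposed for 48 h at 37 °C to compound titrations. Toxicity is scored from CellTiter-Glo luminescence, with DMSO as full viability and medium alone as none.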
MCF10A rerep = DNA re-replication induction in MCF 10a cells. MCF 10A DNA re-replication, Hoechst nuclear intensity, 48 h. Potency, µM (top dose mostly 46.1 µM), for inactives: top-dose activity, positive = re-replication, hits mostly activators. 350,000 compounds, 2.9% hits. AID 624296; note: % of control where 0% means no effect; nearly all actives have a fitted effect of over 50% in size
KB-V1 MDR tox = KB-V1 MDR subline cytotoxicity. KB-V1 MDR cells viability, CellTiter-Glo, 72 h. Potency, µM (top dose mostly 46.1 µM), usual class: cytotoxic. 400,000 compounds, 3.4% hits; note: % is set by controls: 0 for no effect and ±100 for the full control effect; nearly all actives have a fitted effect of over 60% in size
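Potencies derive from concentration-effect curves fitted to normalized luminescence (CellTiter-Glo) of KB-V1 cells treated for 72 h at 37 degrees C in phenol-red-free DMEM containing 10% FBS.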
* hit, by the source's call; i = inactive; ? = inconclusive; . = no result shown; ! = not active in a repeat; [ ] = remark or other dose. Calls come from the whole dose curve; as a rule, active = well fitted curve in the direction sought with a large enough effect; inconclusive = small, poorly fitted or top-dose-only effect, or another doubt; inactive = no such curve, though single readings can be large; an effect the other way counts as inactive or inconclusive. Potency is the fitted concentration of half-maximal effect.

SMILES	SW480 rerep	KB-3-1 cytotox	HT1080-NT tox	HT1080 IDH1KD tx	MCF10A rerep	KB-V1 MDR tox
O=C(NCc1cccc(Br)c1)C1CC2Cn3c(nc4ccccc43)C2N1c1ccccc1 (stereo not given)	-1.3%	i	1.0%	-1.2%	8.3%	i
O=C1NC[C@H](c2ccccc2)OC(=O)[C@H](Cc2ccc(F)cc2)CC/C=C/C[C@H]1CC(=O)N(CCO)Cc1ccccc1	?	?	25.9µM*	.	?	?
O=C(NC(=S)Nc1ccc(F)c([N+](=O)[O-])c1)c1ccccc1F	?	i	-8.3%	-16.6%	?	i
CC(=O)C1=C(S(=O)(=O)c2ccc(C)cc2)CS(=O)(=O)C1	14.6µM*	?	?	?	14.6µM*	i
Cc1cc(NC(=O)CCN2C(=O)/C(=C\c3ccccc3)SC2=S)no1	-21.0%	i	-2.1%	0.3%	-4.3%	i
O=C(O)c1cc2ccc(O)cc2oc1=O	.	i	11.9%	7.4%	.	?
CCN(C(=O)c1cc2ccccc2oc1=O)c1ccccc1	-5.0%[9.22 µM]	i	5.2%	2.0%	0.9%	i
CCN(c1ccccc1)S(=O)(=O)c1ccc(C(=O)Nc2nnc(C3CC3)o2)cc1	?	?	?	?	0.5%	7.31µM*
Cc1ccc2[nH]c(=O)c(CN(Cc3ccccc3)Cc3nnnn3C3CCCC3)cc2c1	-2.9%	i	5.4%	-3.6%	0.6%	23.1µM*
COc1cc(OC)c(NC(=O)n2ncc3cc(Cl)ccc32)cc1Cl	.	i	.	.	.	i
COc1ccccc1C(=O)NCC1CCN(c2ccc(S(=O)(=O)N3CCOCC3)cc2)CC1	1.8%	i	-9.1%	-24.1%	6.51µM*	14.6µM*
O=C(NCC(c1cccs1)N1CCOCC1)c1cn(-c2ccccc2)nc1-c1ccccc1 (stereo not given)	-8.2%	i	-1.9%	-0.3%	-1.4%	23.1µM*
NC(c1csc(NC(=O)Nc2cccc(Cl)c2)n1)c1ccccc1Cl (stereo not given)	.	i	?	?	.	i
COc1ccc(CCNC(=O)C2CCN(S(=O)(=O)N3CC(C)CC(C)C3)CC2)cc1OC (stereo not given)	4.9%	i	-21.5%	9.4%	4.8%	20.6µM*
O=C(N/N=C/c1ccccc1F)C(=O)N1CCCCCC1	-18.7%	i	6.7%	0.0%	-14.2%	i
O=C1C(=Cc2ccccc2Cl)CCc2ccccc21	.	20.6µM*	?	?	.	?
CCOC(=O)CSc1c(-c2cccs2)[nH]c2ccccc12	?	?	18.4µM*	?	23.1µM*	?
Cc1cccc(NC(=O)c2oc(=O)c3ccccc3c2-c2ccccc2)c1C	?	i	-14.9%	?	?	10.3µM*
COc1ccc(-c2nc(-c3ccccc3)c(-c3cc([N+](=O)[O-])ccc3C)[nH]2)cc1OC	-6.8%	?	-17.9%	-8.9%	5.0%	i
COc1ccccc1CN1CCC(CNC(=O)c2cnn(-c3ccc(Cl)cc3)c2C2CCN(C(=O)OC(C)(C)C)CC2)CC1	.	16.4µM*	.	.	.	?
Cc1ccc(C(=O)c2oc3ccccc3c2N)cc1	?	i	?	-23.7%	10µM*	i
COc1ccc(N(CC(=O)NC2CCCC2)C(=O)Cn2nnc(-c3ccc(F)cc3)n2)cc1OC	-0.8%	i	-3.8%	0.2%	2.9%	i
CN1CCN(C2Cc3ccccc3Sc3ccc(Cl)cc32)CC1 (stereo not given)	.	i	-8.4%	4.0%	?	?
CCN(CC)S(=O)(=O)c1cccc(-c2nnc(SCCCC(=O)c3ccc(F)cc3)o2)c1	-11.6%	i	-10.3%	-16.0%	21.0%	15.8µM*
CCOC(=O)Cc1csc(NC(=O)/C=C/c2ccc(Br)o2)n1	26.6%	i	-21.5%	-5.2%	?	14.6µM*
SMILES	SW480 rerep	KB-3-1 cytotox	HT1080-NT tox	HT1080 IDH1KD tx	MCF10A rerep	KB-V1 MDR tox
Cc1cn(C2OC(COC(=O)c3ccccc3)C(O)C2O)c(=O)[nH]c1=O (stereo not given)	0.0%	i	2.0%	3.9%	-17.7%	i
CCCn1nnc(NC(=O)c2cc(Br)cc(Br)c2OC)n1	-4.3%	i	8.0%	7.7%	-1.4%	16.4µM*
C/C=C/c1c(F)c(F)c(Oc2ccc(C(=O)O)cc2)c(F)c1F	-5.5%	i	15.8µM*	3.2%	?	i
C=CCn1c(N)c(C(=O)Nc2ccc(C)c(C)c2)c2nc3ccccc3nc21	27.3%	i	-11.6%	-18.5%	?	i
CCCCNC(=O)c1cc2n(n1)C(C(F)(F)F)CC(c1ccccc1)N2 (stereo not given)	-10.1%	i	-1.6%	5.5%	?	i
O=S(=O)(c1cccs1)N1CCN(Cc2nc3ccccc3s2)CC1	6.1%	i	-9.2%	-8.7%	4.7%	23.1µM*
Cc1ccc[n+](CC(=O)/C=C2\N(C)c3ccccc3C2(C)C)c1	1.0%	7.31µM*	-18.3%	?	19.8%	?
CSc1ccccc1NC(=O)COC(=O)c1cnc(C)cn1	-6.9%	i	-5.2%	-6.6%	-1.7%	i
CC(=O)OCC(=O)[C@H]1CC[C@H]2[C@@H]3CCC4=CC(=O)CC[C@]4(C)[C@H]3CC[C@]12C	-29.8%	?	11.6%	10.8%	6.8%	14.6µM*
Cc1cccc2c(C(=O)N3CCN(C(=O)c4ccco4)CC3)cc(-c3cccc(Br)c3)nc12	?	?	?	18.4µM*	18.4µM*	9.2µM*
Cc1noc(C)c1COc1ccccc1C(=O)N1CCN(c2cccc(Cl)c2)CC1	?	?	23.1µM*	23.1µM*	4.5%	?
COc1cccc(NC(=O)Nc2cc(-c3cn4cccnc4n3)ccc2C)c1	.	i	.	.	.	i
CC(C)CCNC(=O)C1CCN(Cc2cccc(OCc3ccccc3)c2)CC1	?	i	?	23.1µM*	?	i
CC(C)n1c(=S)[nH]c2c1c(=O)[nH]c(=O)n2C	-1.9%	i	8.8%	16.8%	-4.9%	i
OCC(O)C1OC(Oc2ccccc2)C(O)C(O)C1O (stereo not given)	-0.8%	i	-0.1%	-5.0%	-32.8%	i
CCOC(=O)c1c(CN2CCCCC2)oc2ccc(OC)cc12	-3.4%	i	-5.4%	-15.2%	20.2%	9.2µM*!
O=C(NCCc1ccccc1)c1cc2sccc2n1Cc1ccccc1	2.8%[9.22 µM]	i	-4.2%	-3.7%	-2.6%	i
COC(=O)c1ccc(NC(=O)CNC(=O)c2sc3ccccc3c2Cl)cc1	-0.5%	i	-1.0%	-3.0%	?	i
COc1cccc(OCCn2cc(C=O)c3ccccc32)c1	3.0%	i	-5.2%	-15.9%	6.6%	i
NNC(=O)CNC(c1ccccc1)c1cc(Br)ccc1NC(=O)c1ccc(Br)cc1 (stereo not given)	9.5%	i	-2.3%	-3.9%	6.9%	i
